# CHX counter: counter-screen for Shiga toxin inhibitors: cycloheximide protein synthesis inhibition; cell reporter, cycloheximide protein synthesis inhibition counterscreen; max response, %; hit rate 12% among 300,000; AID 2314; in the data active = max response mostly above about 13%, no sharp cut-off; inactive = mostly below about 14%; also: read at 38.3 µM for the half of the compounds with a filed dose
# Shiga toxin inh: Shiga toxin inhibition; Vero cells, Shiga toxin protein synthesis inhibition reporter; AID 2315; inhibition, % at 38.7 µM; hit rate 9.2% among 290,000; in the data active = inhibition mostly above about 28%, no sharp cut-off; inactive = mostly below about 43%
# LmPK inh: inhibitors of Leishmania mexicana pyruvate kinase; hit rate 0.37% among 290,000; Potency, µM (top dose mostly 57.5 µM), usual class: inhibitors; AID 1721; purified LmPK, Kinase-Glo ATP luminescence, 1 h
# Target sequence (Q27686 whole entry, looked up): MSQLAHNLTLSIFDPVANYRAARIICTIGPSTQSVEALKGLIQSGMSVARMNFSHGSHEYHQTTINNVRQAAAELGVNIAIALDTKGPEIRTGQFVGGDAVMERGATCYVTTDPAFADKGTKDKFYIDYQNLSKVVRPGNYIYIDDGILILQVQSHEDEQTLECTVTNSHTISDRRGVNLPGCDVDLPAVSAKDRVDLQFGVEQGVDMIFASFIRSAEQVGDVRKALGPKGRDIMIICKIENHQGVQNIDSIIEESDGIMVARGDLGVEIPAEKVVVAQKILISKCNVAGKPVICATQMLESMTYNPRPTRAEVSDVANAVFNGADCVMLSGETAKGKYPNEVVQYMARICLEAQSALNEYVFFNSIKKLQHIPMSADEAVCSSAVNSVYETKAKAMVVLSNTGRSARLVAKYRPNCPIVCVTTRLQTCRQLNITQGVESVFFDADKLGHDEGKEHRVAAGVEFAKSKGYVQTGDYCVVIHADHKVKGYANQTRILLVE
#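 Kinase-Glo luminescence read after 1 h RT reaction of 0.1 nM LmPK with 0.5 mM PEP and 0.1 mM ADP. Activity scaled between uninhibited and enzyme-free controls.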
# Sm TGR inh: blocks Schistosoma mansoni thioredoxin glutathione reductase | Q962Y6 | purified TGR, DTNB reduction, TNB absorbance 405 nm | Potency, µM (series often up to 114 µM), usual class: inhibitors | hit rate 3% among 360,000 | AID 485364; also: nearly all actives have a fitted effect of over 60% in size
#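 TGR 20 nM + NADPH 100 uM (dispensed conc.), cpd preinc 15 min RT; start with NADPH (500 uM addition) then DTNB (15 mM addition). Kinetic TNB absorbance, 405 nm filter. Four-parameter Hill fit across titration.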
# TbPYK inhibitor: blocks Trypanosoma brucei pyruvate kinase; Q57TT1; TbPYK enzyme, Kinase-Glo Plus ATP luminescence, 45 min; Potency, µM (top dose mostly 76.8 µM), actives largely listed as inhibitors; hit rate 0.12% among 410,000; AID 624173; also: nearly all actives have a fitted effect of over 50% in size
#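 Activity of T. brucei pyruvate kinase was followed by Kinase-Glo Plus luminescence after the enzyme reacted 45 min at room temperature with 130 uM ADP (final) and substrate. Test compounds were added before ADP at multiple concentrations.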
# FBPA Giardia inh: blocks Giardia fructose-bisphosphate aldolase activity. A8B2U2. purified Giardia FBPA. Potency, µM (highest dose often 59.6 µM), usual class: inhibitors. hit rate 0.71% among 290,000; also: nearly all actives have a fitted effect of over 55% in size
#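 40 nM FBPA preincubated 10 min at RT with compound (up to 57.5 uM final), then substrate plus GAPDH/TPI/NAD/arsenate coupling and diaphorase/resazurin added. Fluorescence read after 20 min at RT, 525/598 nm.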
# Hits are given with their value; 0 = inactive; ? = inconclusive; - = no result shown; [ ] = dose if it differs, or a comment. The entries come from a sample that favours hits as a whole. Unless noted, calls follow the shape of the dose curve; as a rule, active = well fitted curve in the direction sought with a large enough effect; inconclusive = small, poorly fitted or top-dose-only effect, or another doubt; inactive = no such curve, though single readings can be large; an effect the other way counts as inactive or inconclusive.
SMILES,CHX counter,Shiga toxin inh,LmPK inh,Sm TGR inh,TbPYK inhibitor,FBPA Giardia inh
Cc1cc(-c2nnc(SCCC(=O)Nc3ccccc3)o2)no1,35,0,0,0,0,-
O=C(C1CCCCC1)N1CCC2CC1c1cc(Cl)ccc12 (configuration not stated),-,-,-,-,0,-
c1ccc(-n2nc3c(ccc4cnnc43)[nH]2)cc1,43,83,0,0,0,0
Cc1nc2c(-c3ccc(F)cc3)cnn2c2c1CCC2,38,53,0,0,0,0
CCOC(=O)C1=C(C)OC(=Cc2ccccc2)C1=O,-,-,-,-,0,-
COC(=O)c1ccc(N=Cc2c(-c3ccccc3)[nH][nH]c2=O)cc1,0,0,0,0,0,0
CC1=CC(C)=Nc2ccccc2N1,45.5,62.2,0,0,0,0
CCOc1cc(C2C(C#N)=C(N)OC(C)=C2C(C)=O)c(Br)c(Br)c1OC(C)C (configuration not stated),0,0,0,?,0,?
O=C(NNC1=C(C(=O)C(F)(F)F)CCC1)c1ccccc1Cl,0,0,0,0,0,0
CCCc1nc2ccc(Cl)cn2c1Cc1ccc(C)cc1,-,-,-,-,0,-
Cc1ccc(NS(=O)(=O)c2ccc(-c3ccc(=O)[nH]n3)o2)cc1Cl,0,0,0,0,0,0
C#CCNC(=O)C1=C[C@@H](C2CCCCC2)C[C@@H](OCc2ccc(CO)cc2)O1,0,0,0,22µM,0,0
COC(=O)c1ccccc1SC(CC(=O)c1ccccc1)c1ccc(F)cc1 (configuration not stated),55.9,107.3,0,0,0,0
CC(=O)Nc1cccc(OCCCNC(=O)c2ccc(C(C)(C)C)cc2)c1,25.3,44.6,0,0,0,0
COCCn1c(SCC(=O)N2CCC(C)CC2)nc2ccccc2c1=O,0,0,0,0,0,0
CCOC(=O)c1c(-c2ccc(C)o2)csc1NC(=O)COC(=O)c1cccs1,0,0,0,14.1µM,0,0
COc1cc(CNc2ncnc3c2ncn3[C@H]2CN(Cc3ccco3)C[C@@H](CO)O2)cc(OC)c1OC,-,-,-,-,0,-
CCOC(=O)C(O)C1CCc2c([nH]c3ccc(C)cc23)C1=O (configuration not stated),25.1,0,0,0,0,0
O=C(Cc1ccccc1)NCc1ccc2c(c1)OCO2,58.7,117.6,0,0,0,0
COCC1CCCN(C(=O)c2cc(COc3cncc(Cl)c3)on2)C1 (configuration not stated),41,101,0,0,0,0
Cc1[nH]n(-c2cccc(Cl)c2)c(=O)c1C=NCc1ccco1,43,107,0,-,0,0
CN1CCSc2ccc(C(=O)Nc3cccc(F)c3)cc21,55,53,?,0,0,0
O=C(CSC1=NCCS1)c1ccc(Cl)cc1,0,0,0,0,0,0
Nc1nc(SCC(=O)N2CCCc3ccccc32)[nH]c(=O)c1-c1ccccc1,34,54,0,0,0,0
COc1ccc(C(=O)CN2CCN(c3ccc(F)cc3)CC2)cc1OC,0,0,0,35µM,0,0
SMILES,CHX counter,Shiga toxin inh,LmPK inh,Sm TGR inh,TbPYK inhibitor,FBPA Giardia inh
COc1ccc(/C=C2\CCc3ccccc3C2=O)cc1O,21.6,42.2,0,0,0,0
COC(=O)[C@]1(C)CCC[C@]2(C)c3ccc(C(C)C)cc3C(=O)CC12 (some centres not stated),-,-,-,-,-,0
COc1ccc(-c2nn(C)c3sc(C(=O)N4CCN(c5cccc(C)c5C)CC4)cc23)cc1OC,-,-,-,25µM,0,-
CCN(CC)CCCNC(=O)C(=O)Nc1ccc2nc3n(c(=O)c2c1)CCCCC3,-,-,-,0,0,-
O=c1oc2ccccc2nc1/C=C(\O)c1ccccc1,63.2,103.7,0,0,0,?
Oc1ccc2ccccc2c1/C=N/Nc1nnc(-c2ncc[nH]2)c2ccccc12,48,0,0,0,0,0
Cc1ccc(NC(=O)C2CCN(C(=O)NC3CCCCC3)CC2)c(C)c1,0,0,0,0,0,0
COc1ccc(NC(=O)[C@@H]2[C@@H]3C(=O)N(C4CCCCC4)C(=O)[C@@H]3C3c4ccccc4C=CN32)cc1 (some centres not stated),0,0,0,0,0,?
NS(=O)(=O)c1ccc(NC(=S)NCc2ccccc2)cc1,0,0,0,0,?,0
Cc1occc1C(=O)N/N=C/c1cccs1,33.1,84.1,14.1µM,0,0,-
O=C(Nc1cccc(OC(F)(F)F)c1)c1ccc(Br)o1,40,0,0,0,0,0
Cc1cccc(NC(=O)CSc2nc3ccccc3nc2N2CCC(C)CC2)c1,-,-,-,0,0,-
COc1cc(C(C(=O)NC2CCCC2)N(C(=O)c2snc(C(N)=O)c2N)c2ccccc2)cc(OC)c1OC (configuration not stated),0,0,0,0,0,0
c1ccc(-c2nc3c([nH]2)CCc2nonc2-3)cc1,31,78,0,0,0,?
CCOC(=O)C1CCCN(S(=O)(=O)c2cc3c(cc2C)NC(=O)CO3)C1 (configuration not stated),-,-,-,0,0,-
CCN(C(=O)COC(=O)c1cc([N+](=O)[O-])ccc1N1CCOCC1)C1CCCCC1,-,-,-,0,0,-
Cc1ccc(-n2c(C)cc(C(=O)C(=O)Nc3ccccc3)c2C)c(C)c1,-,-,-,0,0,-
CC(=O)Nc1ccc(N=NC2C(=O)N(C(N)=S)N=C2C)cc1 (configuration not stated),21,0,0,0,0,0
CCOc1ccc(CCNC(=O)CS(=O)(=O)Cc2nc(-c3cccc(Cl)c3)oc2C)cc1,-,-,-,0,0,-
Cc1cc2oc(C(=O)Nc3c(C)n(C)n(-c4ccccc4)c3=O)cc(=O)c2cc1C,-,-,-,0,0,-
CC1=NN(c2ccccc2)C(=O)/C1=C/c1c(O)[nH]c(=O)[nH]c1=O,0,0,0,0,0,0
Cc1noc(C)c1-c1ccc2ncnc(Nc3ccccc3)c2c1,-,-,-,-,-,0
Cc1cc(C)cc(NC(=O)Cn2nnc(C(=O)Nc3cc(C)cc(C)c3)c2N)c1,-,-,-,0,0,-
CCOc1ccc2[nH]c(C)c(CN3CCOCC3)c(=O)c2c1,0,0,0,0,0,0
COc1ccc(C)cc1NC(=O)Nc1ccc(C(=O)N2CCCC2)cc1,14,48,0,0,0,-
SMILES,CHX counter,Shiga toxin inh,LmPK inh,Sm TGR inh,TbPYK inhibitor,FBPA Giardia inh
Cc1ccc(NC(=O)c2ccc(C(C)(C)C)cc2)cc1[N+](=O)[O-],43,12,0,0,0,0
Cc1cc(C(=O)Cn2nnc3ccccc3c2=O)c(C)n1-c1c(C)n(C)n(-c2ccccc2)c1=O,0,0,0,?,0,0
Cc1cc(Cl)c2oc(C(=O)N(C)CCc3cnn(C)c3)c(C)c2c1,0,0,0,0,0,0
CC1(C)CC(=O)c2sc(NC(=O)c3ccccc3)nc2C1,33.2,75.1,0,-,-,0
COc1ccc(C(=O)Nc2ccnn2C2CCN(C(=O)C3CCOC3)CC2)cc1 (configuration not stated),25,53,0,0,0,0
COc1ccccc1NS(=O)(=O)c1cccc(NC(=O)c2ccc3ccccc3n2)c1,17,0,0,0,0,0
CN(C)c1cc(NC(=O)CNC(C)(C)C)c(O)c2c1C[C@@H]1C[C@H]3[C@H](N(C)C)C(=O)C(C(N)=O)=C(O)[C@@]3(O)C(=O)C1=C2O,-,-,-,-,0,-
C=CCNC(=S)/N=c1\sccn1C,14.7,0,0,0,0,0[12.9 µM]
Cc1ccc(NC(=O)CSc2nnc(COc3ccc(Cl)cc3)o2)c(C)c1,-,-,-,0,0,-
O=C(/C=C/c1ccccc1)NC(=O)c1ccccc1O,28,51,0,0,0,0
Cn1cc(Br)c(C(=O)NNC(=O)c2ccc(Cl)cc2)n1,39,0,0,0,0,0
